Screening results deposited in PubChem by Broad Institute.
aSyn UTR act: Activators via SNCA 5'UTR binding, MLPCN; alpha-synuclein 5'UTR reporter, activators screen; activity score, % (tested at 7.5 µM), hits read low; 7.1% of 300,000 active; AID 1814, 2009; in the data active = activity score below about -60%
Large screens that a line does not name were inactive. The list is a sample of the results.

CCc1nnc(NC(=O)CSc2nc3c(cc2C#N)CCC3)s1	aSyn UTR act -159
Cc1nc(/C(N)=N/OC(=O)c2ccccc2Cl)c(C(F)(F)F)o1	aSyn UTR act -131.1
CC(=O)Nc1cccc(NC(=O)c2oc3ccccc3c2C)c1	aSyn UTR act -272.2
COCCCNC(=O)c1ccc(Cn2c(=O)c3ccccc3n(Cc3ccccc3C#N)c2=O)cc1	none
O=C(NC1CCCCCC1)c1cccs1	aSyn UTR act -81.1
Cc1ccc(NC(=O)c2cc3cc(OC(F)(F)F)ccc3[nH]2)cc1	aSyn UTR act -77
C/C(N)=C(/C#N)C(=O)CSc1nnc(Nc2cccc(C)c2C)s1	aSyn UTR act -117
COc1ccc(OCCCn2cc(/C=C3/C(=N)N4C=C(C)SC4=NC3=O)c3ccccc32)cc1	aSyn UTR act -70
COc1cccc(-c2nc(=S)c3c(n2Cc2ccco2)CCCC3)c1	aSyn UTR act -88.9
Cc1ccc(C(=O)Nc2ccc(-c3csc(C)n3)cc2)cc1	aSyn UTR act -137.6
Cc1ccc(CN2CCN(CC(=O)N/N=C/c3ccccc3F)CC2)cc1	aSyn UTR act -63
CC(=O)Nc1ccc2nc(NC(=O)c3ccc([N+](=O)[O-])o3)sc2c1	aSyn UTR act -100
Cc1ccc(-c2nc(-c3cccnc3)no2)c(C)c1	aSyn UTR act -92
CN1CCN(/N=C/c2cccc(Cl)c2Cl)CC1	aSyn UTR act -72
Cc1ccc(NC(=S)NNC(=S)Nc2ccc(C)cc2C)cc1	none
Cc1cccc(NC(=O)Nc2ccc(F)cc2)n1	aSyn UTR act -90.6
Cc1ccc(NC(=O)c2[nH]cnc2C(=O)NN)cc1	aSyn UTR act -65
C/C(=N\NC(=O)c1ccn(C)n1)c1cccc(NC(=O)c2ccc(C)s2)c1	aSyn UTR act -101
S=C(NCCc1ccccc1)NC1CCCCCC1	aSyn UTR act -114
COc1cc2c(cc1NC(=O)C(C)OC(=O)/C=C/c1ccc(OC(F)F)cc1)oc1ccccc12 (stereo not drawn)	aSyn UTR act -150
O=C(COC(=O)CNC(=O)c1ccccc1)Nc1nc(-c2ccccc2)cs1	aSyn UTR act -71
COc1ccc(/C=C/c2nc(-c3ccccc3O)n[nH]2)cc1	aSyn UTR act -74
COc1ccc(-c2cc(C(=O)N3CCCCC3)no2)cc1OC	aSyn UTR act -112
Nc1nc(-c2ccccc2)cc(-c2ccccc2O)n1	aSyn UTR act -123
CCOC(=O)C1=C(COC(=O)/C=C/c2ccccc2Cl)NC(=O)NC1C (stereo not drawn)	aSyn UTR act -70
Cc1sc(NC(=O)C2=COCCO2)c(C(N)=O)c1C	aSyn UTR act -62.4
c1ccc2c(c1)Nc1cc3ccccc3cc1S2	aSyn UTR act -135
Cc1ccc(-c2cc(C(=O)NC3CCCCC3)no2)cc1	aSyn UTR act -163.2
COc1ccc(C(=O)Nc2nnc(Cc3ccc(OC)c(OC)c3)s2)c(OC)c1	aSyn UTR act -82
Cc1cc2nc(-c3cccnc3SCC(=O)NC(C)C)[nH]c2cc1C	aSyn UTR act -122
CN1CCN(c2ccc(-c3cccc(NC(=O)COc4ccc(Cl)cc4)c3)nn2)CC1	aSyn UTR act -130.5
Cc1ccc(C(=O)N/N=C/c2cn(Cc3ccccc3)c3ccccc23)cn1	none
Cc1cc(/C(N)=N/OC(=O)c2cccc(Cl)c2)no1	aSyn UTR act -193
Cc1c(C)n(CCc2ccccc2)c2ncnc(NCCCO)c12	aSyn UTR act -141
COc1ccc(C(=O)Nc2nc3cc4c(cc3s2)OCCO4)c(OC)c1	aSyn UTR act -63
O=S(=O)(c1ccc(Cl)s1)N1CCCc2cccc(O)c21	aSyn UTR act -125
CC(C)(C)C(=O)/C(=C\c1ccc([N+](=O)[O-])cc1)n1cncn1	aSyn UTR act -277
CCOC(=O)c1ccc(NC(=O)c2cccc(S(=O)(=O)N3c4ccccc4CC3C)c2)s1 (stereo not drawn)	none
COc1ccc(OCc2cc(C(=O)N(C)Cc3nnc(C)o3)no2)c(Cl)c1	aSyn UTR act -121
CCN(CC)CCn1c2ccccc2c2nc3ccccc3nc21	aSyn UTR act -213
c1ccc2sc(NCC3CCCO3)nc2c1 (stereo not drawn)	aSyn UTR act -151
N#Cc1cccc(NC(=O)CSc2nnc(-c3n[nH]c4ccccc34)o2)c1	aSyn UTR act -277
O=C(NCCc1ccccc1)/C(=N\O)c1ccccc1	aSyn UTR act -107
c1ccc(-c2nc3c(ccc4ccccc43)[nH]2)nc1	aSyn UTR act -157
N#Cc1nc(/C=C/c2ccccc2)oc1NCCCN1CCOCC1	aSyn UTR act -82
O=C(CSc1nc2ncccc2[nH]1)c1ccc2c(c1)OCO2	aSyn UTR act -86
CN(c1ccccc1)c1nc2ccsc2c(=O)s1	aSyn UTR act -123.6
Cc1ccc(Nc2nc(C)c(CCC(C)C)c(=O)[nH]2)cc1	aSyn UTR act -94.4
COc1ccc(NC(=O)CSc2ccccn2)cc1	aSyn UTR act -79
COc1ccc(Nc2nc(-c3cccs3)cs2)cc1	aSyn UTR act -204.7
O=C(/C=C/c1ccc(OCCCF)cc1)Nc1ccnc(-c2cccnc2)n1	aSyn UTR act -121
Cc1ccc(-c2cc(C(=O)NCc3ccco3)c3ccccc3n2)s1	aSyn UTR act -65.2
CC(C)(C)C(=O)c1sc(Nc2ccccc2)nc1N	aSyn UTR act -180
CCCC(=O)Nc1ccc(-c2csc(N/N=C\c3ccncc3)n2)cc1	aSyn UTR act -116
